Data: PubChem BioAssay (NCATS)
Where “and” joins values, the source holds several entries; their conditions need not be identical. Identical values can stand only once. Inconclusive results are not listed. Calls of active or inactive are those of the source. Unless noted, the call rests on the fitted dose curve; in most records, active means well fitted curve in either direction with a large enough effect (not every such curve was filed as active); inconclusive means small, poorly fitted or top-dose-only effect, or another doubt; inactive means flat fitted curve, though single readings scatter.

Experiments:
[1] = AP1 Signaling Pathway (AID 357); conditions: ME-180 AP-1-bla reporter, EGF-induced, beta-lactamase ratio, 5 h; series mostly up to 38 µM;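 further: ME-180 reporter cells stimulated with EGF at its EC50 level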
Summary of the method: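 Titration-series screen for positive or negative modulators of EC50 EGF-induced signaling in ME-180 cells carrying an AP-1-driven beta-lactamase reporter. After 5 hours at 37 degrees Celsius, CCF4 460nm/530nm emission ratio gave %Activity; AC50 values derived.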

[2] = molecular target: Cytochrome P450 1A2 (Homo sapiens) (UniProt P05177); experiment: p450-cyp1a2 (AID 410; calls by dose curve); conditions: recombinant CYP1A2, luciferin-ME demethylation, luminescence; series mostly up to 57 µM
Summary of the method: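 20nM CYP1A2 with 100uM Luciferin-ME (at Km) in 100mM KPO4; compound preincubated 10 min, NADPH regeneration added, 60 min at room temperature. Luciferin quantified by luminescence after detection reagent; normalized to 57 uM furafylline.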

[3] = NFAT Signaling Pathway (AID 444); conditions: Jurkat NFAT-bla M1, carbachol, beta-lactamase ratio, 5 h; series mostly up to 17.2 µM;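 further: carbachol stimulus at about its EC50 of 1 µM final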
Summary of the method: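 Read-out: CCF4 FRET ratio (460 nm/530 nm) after 1 h RT dye loading, used for %activity and AC50 from titration series. Cells: Jurkat NFAT-β-lactamase/M1 line, treated with compound plus 1 uM carbachol for 5 h, 37 °C.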

[4] = Stat Signaling Pathway (AID 446); conditions: ME-180 SIE beta-lactamase reporter, IL-6 stimulated, 5 h; series mostly up to 17.2 µM;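 further: ME-180 cervical cancer cells given 40 pM IL-6 alongside compound; SIE-controlled beta-lactamase reporter measured as 460/530 nm FRET emission ratio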
Summary of the method: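 Reporter line: ME-180 cervical carcinoma, SIE-beta-lactamase. Treatment: compound with 40 pM IL-6, 5 hrs, 37 C, in low-serum OPTI-MEM with 10 mM HEPES pH 7.3. Detection: 460/530 nm fluorescence.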

[5] = molecular target: Glucocorticoid receptor (Homo sapiens) (UniProt P04150); experiment: GR-GFP Redistribution (AID 450;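 active means compounds whose dose series gives a full or clear partial fitted curve of increased nuclear translocation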; further: potency means the concentration at half of the fitted maximal effect); conditions: U2OS GR-GFP nuclear translocation, laser cytometry, 2 h
[6] = molecular target: Glucocorticoid receptor (Homo sapiens) (UniProt P04150); experiment: GR-EFC Redistribution (AID 451; calls by dose curve; further: potency means the concentration at half of the fitted maximal effect); conditions: CHO-K1 GR-EFC translocation, beta-gal luminescence, 2 h
Summary of the method: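 Translocation of GR-ED fusion to nuclear EA restores b-gal, read by luminescence after 1 h room-temperature detection. Engineered CHO-K1 biosensor cells, 1,000/well, exposed 2 h at 37 C to titrations up to 46 uM final.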

[7] = molecular target: Mitogen-activated protein kinase 10 (Mus musculus) (UniProt Q61831); experiment: JNK3 AlphaScreen Assay (AID 530); conditions: JNK3 lysate, c-Jun phosphorylation; series mostly up to 57.1 µM;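 further: kinase came from lysate of stimulated human HepG2 cells; signal reports phosphorylation of biotinylated GST-cJun 1-79 at Ser73 with 10 µM ATP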
Summary of the method: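 Compound titrations were preincubated 15 minutes at room temperature with substrate, antibody and pre-activated JNK3-containing HepG2 lysate. Reactions were started with 10 uM ATP and stopped with EDTA-containing bead buffer for AlphaScreen detection.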

[8] = Cell Viability - BJ (AID 421; calls by dose curve;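 further: potency means the concentration at half of the fitted maximal effect; cells exposed to compound for 40 hours at 37 °C before readout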); conditions: BJ fibroblast viability, qHTS
Summary of the method: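 Cytotoxicity as drop in intracellular ATP (CellTiter-Glo, 20 min RT) after 40 hr compound exposure of BJ fibroblasts at 37 °C. Titrations scaled between DMSO and 100 uM tamoxifen, Hill-fitted for AC50.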

[9] = Cell Viability - Jurkat (AID 426;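 active means dose-dependent loss of cell ATP signal giving a full or clear fitted curve, ranked by lower potency value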; further: potency means the concentration at half of the fitted maximal effect); conditions: qHTS
Summary of the method: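 Jurkat (Clone E6-1) cells, 5000/well in complete medium, exposed to compounds for 40 hr at 37C; intracellular ATP measured by CellTiter-Glo luminescence after 20 min at room temperature. AC50 from Hill fits.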

[10] = Cell Viability - Hek293 (AID 427;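 active means compounds whose dose-response curve shows a full or clear partial loss of cell viability, called from curve shape rather than a numeric limit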;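 further: potency means the concentration at half of the fitted maximal effect; cells exposed to compound for 40 hours at 37 °C before reading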); conditions: qHTS
Summary of the method: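 Luminescent ATP content (CellTiter-Glo, 20 min at room temperature) was measured after a 40 hr, 37 °C compound exposure of HEK293 cells. AC50 values came from Hill-equation fits of qHTS concentration-response data normalized to DMSO and 100 uM tamoxifen.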

[11] = Cell Viability - HepG2 (AID 433; calls by dose curve;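 further: potency means the concentration at half of the fitted maximal effect; potency for ATP loss meaning cytotoxicity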); conditions: qHTS
Summary of the method: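 HepG2 hepatocellular carcinoma cells (1500/well) were treated with compounds for 40 h at 37 °C in complete medium; intracellular ATP was read by CellTiter-Glo luminescence. Data were normalized to DMSO and 100 uM tamoxifen, and AC50 came from Hill fits.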

[12] = Cell Viability - MRC5 (AID 434; calls by dose curve;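 further: potency means the concentration at half of the fitted maximal effect; potency reflects cytotoxicity seen as loss of intracellular ATP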); conditions: MRC5 lung fibroblast viability, qHTS
Summary of the method: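 qHTS cytotoxicity in human lung fibroblast MRC5 cells; 40 hr treatment, 37 °C; cellular ATP by luciferase luminescence; DMSO = 0%, 100 uM tamoxifen = 100% inhibition; Hill-fit AC50.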

[13] = Cell Viability - SK-N-SH (AID 435; calls by dose curve;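 further: potency means the concentration at half of the fitted maximal effect; compound exposure lasted 40 h at 37 °C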); conditions: SK-N-SH neuroblastoma cell viability qHTS
Summary of the method: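 SK-N-SH human neuroblastoma cells (1500/well) were exposed to compounds in complete medium for 40 h at 37 °C, and intracellular ATP was then measured by CellTiter-Glo luminescence. AC50 was taken from Hill fits, normalized to DMSO and 100 uM tamoxifen.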

[14] = Cell Viability - N2a (AID 540; active means well fitted curve in the direction sought with a large enough effect; an effect the other way counts as inactive or inconclusive; further: nearly all actives have a fitted effect of over 45% in size); conditions: N2a mouse neuroblastoma cell viability; series mostly up to 92.2 µM
Summary of the method: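 Mouse neuroblastoma N2a cells, 1500/well, exposed to compounds 40 h at 37 °C in complete medium. Viability measured as cellular ATP by CellTiter-Glo luminescence; AC50 from Hill fits of concentration-response.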

[15] = Cell Viability - NIH 3T3 (AID 541; active means well fitted curve in the direction sought with a large enough effect; an effect the other way counts as inactive or inconclusive; further: nearly all actives have a fitted effect of over 25% in size); conditions: NIH 3T3 cell viability, qHTS; series mostly up to 92.2 µM
Summary of the method: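 Mouse NIH 3T3 fibroblasts, 1000 cells/well, rested 5 hr at 37 °C, then exposed to compound for 40 hr at 37 °C in complete medium. Viability read as intracellular ATP by CellTiter-Glo luminescence; AC50 from Hill-equation fits of concentration-response data.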

[16] = Cell Viability - HUV-EC-C (AID 542; active means well fitted curve in the direction sought with a large enough effect; an effect the other way counts as inactive or inconclusive; further: nearly all actives have a fitted effect of over 35% in size); conditions: HUV-EC-C endothelial cell viability, qHTS; series mostly up to 92.2 µM
Summary of the method: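 HUV-EC-C human vascular endothelial cells, 1000/well, exposed to compound for 40 hr at 37 °C in complete medium. Intracellular ATP was read by CellTiter-Glo luminescence. AC50 came from Hill-equation fits of concentration-response data.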

[17] = Cell Viability - H-4-II-E (AID 543; active means well fitted curve in the direction sought with a large enough effect; an effect the other way counts as inactive or inconclusive; further: nearly all actives have a fitted effect of over 35% in size); conditions: H-4-II-E rat hepatoma viability; series mostly up to 92.2 µM
Summary of the method: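 Rat hepatoma H-4-II-E cells, 1500 per well, treated 40 h at 37 °C in complete medium. Cellular ATP read by CellTiter-Glo luminescence; AC50 from Hill fits of concentration-response.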

[18] = Cell Viability - SH-SY5Y (AID 544; active means well fitted curve in the direction sought with a large enough effect; an effect the other way counts as inactive or inconclusive; further: nearly all actives have a fitted effect of over 55% in size); conditions: SH-SY5Y neuroblastoma cell viability; series mostly up to 92.2 µM
Summary of the method: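 SH-SY5Y human neuroblastoma cells (1500/well) incubated 5 h, then compound-treated 40 h at 37 °C in complete medium. Viability read as intracellular ATP by CellTiter-Glo luminescence after 20 min; AC50 from Hill-equation fits of qHTS concentration-response.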

[19] = Cell Viability - Renal Proximal Tubule (AID 545; active means well fitted curve in the direction sought with a large enough effect; an effect the other way counts as inactive or inconclusive; further: nearly all actives have a fitted effect of over 40% in size); conditions: renal proximal tubule cells viability, primary cells of rat origin; series mostly up to 91.7 µM
Summary of the method: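 Primary rat renal proximal tubule cells (1000/well) were treated with compounds for 40 hr at 37 °C in complete medium. Intracellular ATP was measured by CellTiter-Glo luminescence, and AC50 values came from Hill-equation fits of concentration-response data.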

[20] = Cell Viability - Mesenchymal (AID 546; active means well fitted curve in the direction sought with a large enough effect; an effect the other way counts as inactive or inconclusive;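 further: cells exposed to compound for 40 hours before reading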); conditions: mesenchymal cells viability, qHTS; series mostly up to 91.7 µM
Summary of the method: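 AC50 values reflect the drop in intracellular ATP in a human kidney mesenchymal line derived from normal glomeruli. Treatment lasts 40 hr at 37 °C in complete medium, and the signal comes from CellTiter-Glo luminescence.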

Measured: Potency

Sequence of Cytochrome P450 1A2 (Homo sapiens) (P05177 whole entry, looked up): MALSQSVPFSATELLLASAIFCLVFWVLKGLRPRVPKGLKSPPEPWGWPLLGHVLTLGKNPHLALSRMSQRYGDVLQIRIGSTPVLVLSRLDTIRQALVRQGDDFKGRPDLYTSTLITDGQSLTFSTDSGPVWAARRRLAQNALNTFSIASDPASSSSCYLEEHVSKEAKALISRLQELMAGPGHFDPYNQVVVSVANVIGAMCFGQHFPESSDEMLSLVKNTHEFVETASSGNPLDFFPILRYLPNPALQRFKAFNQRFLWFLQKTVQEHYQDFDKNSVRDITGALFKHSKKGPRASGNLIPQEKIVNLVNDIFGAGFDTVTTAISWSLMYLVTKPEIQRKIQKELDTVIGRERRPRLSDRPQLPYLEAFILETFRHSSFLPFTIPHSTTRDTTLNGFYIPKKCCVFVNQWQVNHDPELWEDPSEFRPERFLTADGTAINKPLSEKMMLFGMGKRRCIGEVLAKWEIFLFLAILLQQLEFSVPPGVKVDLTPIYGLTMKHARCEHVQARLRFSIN
Sequence of Glucocorticoid receptor (Homo sapiens) (P04150 whole entry, looked up, the tested form may be a part): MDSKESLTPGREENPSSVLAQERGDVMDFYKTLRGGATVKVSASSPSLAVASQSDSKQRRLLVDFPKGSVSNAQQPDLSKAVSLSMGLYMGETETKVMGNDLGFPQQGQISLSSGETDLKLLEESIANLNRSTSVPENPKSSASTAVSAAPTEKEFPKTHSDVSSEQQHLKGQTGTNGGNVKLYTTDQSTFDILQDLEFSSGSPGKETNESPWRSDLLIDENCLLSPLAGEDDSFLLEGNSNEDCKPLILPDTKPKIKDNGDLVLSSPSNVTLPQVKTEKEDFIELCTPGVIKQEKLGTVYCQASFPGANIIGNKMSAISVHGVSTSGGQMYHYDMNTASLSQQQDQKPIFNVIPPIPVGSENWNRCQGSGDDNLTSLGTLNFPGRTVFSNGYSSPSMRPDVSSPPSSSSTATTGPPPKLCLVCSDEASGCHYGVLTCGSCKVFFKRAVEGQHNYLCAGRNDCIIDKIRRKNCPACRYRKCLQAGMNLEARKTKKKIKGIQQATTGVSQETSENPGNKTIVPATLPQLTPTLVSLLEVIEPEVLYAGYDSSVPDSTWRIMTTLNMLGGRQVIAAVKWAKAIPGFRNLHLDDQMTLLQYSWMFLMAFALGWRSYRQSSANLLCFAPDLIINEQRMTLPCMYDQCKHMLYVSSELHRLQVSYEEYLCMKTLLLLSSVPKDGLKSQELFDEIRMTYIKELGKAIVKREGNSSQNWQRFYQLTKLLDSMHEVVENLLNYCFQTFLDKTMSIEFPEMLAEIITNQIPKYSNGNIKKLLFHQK

C[C@]1(C2CCCC2)Cc2cc(OCC(=O)O)c(Cl)c(Cl)c2C1=O
inactive: [1] | [2] | [3] | [4] | [5] > 46 µM | [6] > 46 µM | [7]

C=C1C[C@]23C[C@@]1(O)CC[C@H]2[C@@]12C=C[C@H](O)[C@@](C)(C(=O)O1)[C@H]2[C@@H]3C(=O)O
inactive: [8] > 92 µM | [9] > 92 µM | [10] > 92 µM | [11] > 92 µM | [12] > 92 µM | [13] > 92 µM | [7] | [14] | [15] | [16] | [17] | [18] | [19] | [20]

CC(C)C[C@H](NC(=O)[C@@H]1O[C@H]1C(=O)O)C(=O)NCCCCN=C(N)N
inactive: [1] | [2] | [3] | [4] | [5] > 46 µM and > 20.6 µM | [6] > 46 µM | [7]

CCN1CCN(C(=O)N[C@@H](C(=O)N[C@@H]2C(=O)N3[C@@H]2SC(C)(C)[C@@H]3C(=O)O)c2ccccc2)C(=O)C1=O
inactive: [3] | [4]

CCc1cccc2c3c([nH]c12)[C@@](CC)(CC(=O)O)OCC3
inactive: [1] | [2] | [3] | [4] | [7]

COc1ccc(CCC(=O)c2c(O)cc(O[C@@H]3O[C@H](CO)[C@@H](O)[C@H](O)[C@H]3O[C@@H]3O[C@@H](C)[C@H](O)[C@@H](O)[C@H]3O)cc2O)cc1O
inactive: [8] > 92 µM | [9] > 92 µM | [10] > 92 µM | [11] > 92 µM | [12] > 92 µM | [13] > 92 µM | [7] | [14] | [15] | [16] | [17] | [18] | [19] | [20]
